# Shown are actives, neighbours in structure and some others; about 21% of the full set was active somewhere.
# Pf growth 48h: Primary qHTS for delayed death inhibitors of the malarial parasite plastid, 48 hour incubation; P. falciparum luciferase growth in erythrocytes, 48 h; Potency, µM (top dose mostly 28.7 µM), for inactives: at the top dose activity change, negative = inhibition, actives largely listed as inhibitors; 310,000 tested, 5.9% active; AID 504832, 2011; note: potency is the fitted concentration of half-maximal effect; % is set by controls: 0 for no effect and ±100 for the full control effect
#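 Here the parasites carry a stable luciferase gene and grow inside erythrocytes in Albumax-based RPMI medium with compound for one erythrocytic cycle. Activity is scored as loss of luminescent signal.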
# Pf growth 96h: Primary qHTS for delayed death inhibitors of the malarial parasite plastid, 96 hour incubation; P. falciparum luciferase reporter growth, 96 h; Potency, µM (highest dose often 28.7 µM), for the others: top-dose activity change, negative = inhibition, usual class: inhibitors; 320,000 tested, 6.9% active; AID 504834, 2011; note: potency is the fitted concentration of half-maximal effect; % is set by controls: 0 for no effect and ±100 for the full control effect
#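 Readout is luminescence from an integrated firefly luciferase in P. falciparum. Red cells, 2% hematocrit and 0.05% parasitemia final, were cultured with compound through two parasite generations (96 hours) at 37 C, 5% CO2.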
# HCV inh: qHTS Assay for Inhibitors of Hepatitis C Virus (HCV). AID 651820, 2012. Huh7.5.1 HCVcc-Cre infection, luciferase reporter, 44 h. Potency, µM (highest dose often 41.8 µM), inactives show top-dose activity change, negative = inhibition, hits mostly inhibitors. 340,000 tested, 3.4% active; note: potency is the fitted concentration of half-maximal effect; % is set by controls: 0 for no effect and ±100 for the full control effect
#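 Infectious HCVcc-Cre (~0.5 moi) was added to cells just after compound, with cells seeded 4 h earlier at 1,000 per well. Luciferase activity after 44 h culture reported infection; substrate was incubated 15 min at room temperature before reading.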
# Cycloheximide cs: Cycloheximide Counterscreen for Small Molecule Inhibitors of Shiga Toxin. cell reporter, cycloheximide protein synthesis inhibition counterscreen. max response, %. 300,000 tested, 12% active. AID 2314, 2010; in the data active = max response mostly above about 13%, no sharp cut-off; inactive = mostly below about 14%; note: read at 38.3 µM for the half of the compounds with a filed dose; 0% is about no effect
# Shiga inhibitor: A qHTS for Small Molecule Inhibitors of Shiga Toxin. Vero cells, Shiga toxin protein synthesis inhibition reporter. inhibition, % at 38.7 µM. 290,000 tested, 9.2% active; in the data active = inhibition mostly above about 28%, no sharp cut-off; inactive = mostly below about 43%; note: 0% is about no effect
# AMA1 RON2 block: qHTS for Inhibitors of AMA1-RON; Towards Development of Antimalarial Drug Lead: Primary Screen; AlphaScreen AMA1-biotinylated RON2 peptide binding; AID 720542, 2013; Plasmodium falciparum AMA1 (3D7) - RON2 peptide interaction; 360,000 tested, 0.2% active; Potency, µM (highest dose often 58.2 µM), for inactives: at the top dose activity change, negative = inhibition, most hits filed as inhibitors;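 note: potency is the fitted concentration of half-maximal effect; 0% = vehicle wells and -100% = peptide control; nearly all actives have a fitted effect of over 45% in size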
#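 AMA1 (3D7) with his tag at 25 nM final met compounds first, then biotinylated RON2 peptide at 25 nM; detection used donor plus acceptor beads, 10 µg/mL apiece, read by AlphaScreen after 30 min at room temperature.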
# An asterisk follows results filed as active; i = inactive; ? = inconclusive; · = no result given; + = active, no number; [ ] = another dose, or the depositor's remark. Unless noted, calls come from the whole dose curve; as a rule, active = well fitted curve in the direction sought with a large enough effect; inconclusive = small, poorly fitted or top-dose-only effect, or another doubt; inactive = no such curve, though single readings can be large; an effect the other way counts as inactive or inconclusive.
SMILES,Pf growth 48h,Pf growth 96h,HCV inh,Cycloheximide cs,Shiga inhibitor,AMA1 RON2 block
O=C(COC(=O)c1ccc[nH]c1=O)NC1CCCCC1,8%,8%,8%,5,21,-1%
Cc1ccccc1NC(=O)Cc1nc(CCl)cs1,?,?,19%,1,-3,0%
NNC(=O)Cn1nnc(-c2ccc(C(F)(F)F)cc2)n1,17%,22%,12%,1,-5,14%
Cc1ccc(C(=O)/C=C/Nc2ccccc2C(N)=O)cc1,125%,i,-22%,19*,24,-13%
Cc1cc(C)cc(NC(=O)Cn2ncn3c(cc4ccccc43)c2=O)c1,·,-5%,-17%,-3,-14,9%
COc1ccc(-c2cccc(C3CC=CC4C3C(=O)N(Cc3ccccc3)C4c3cc(C)ccc3F)c2)cc1 (stereo not given),6.6µM*,6.6µM*,·,-2,4,·
CC(=O)N1CCCC(c2cc(C(=O)Nc3ccccc3)no2)C1 (stereo not given),·,·,·,·,·,-2%
O=C(N/N=C/c1ccc(-c2ccccc2Cl)o1)c1ccccc1,?,-5%,13µM*,32*,69*,15%
COCCCNc1ncnc2c1[nH]c1ccccc12,-13%,8%,·,-2,-9,·
CCN(Cc1ccccc1)C(=O)Cn1c(=O)n(CC(=O)N2CCCCC2)c(=O)c2sccc21,-4%,?,12%,1,-10,2%
COc1cccc(-c2nnn(CC(=O)N3CCCCC3)n2)c1,76%,?,11%,21*,41*,12%
COc1ccc(-c2cc(C(=O)N3CCN(C(c4ccccc4)c4ccccc4)CC3)no2)cc1,?,12µM*,10µM*,6,14,-8%
CNc1nc(Cl)c(SC)c(N2CCOCC2)n1,23%,1%,0.89µM*,2,-9,126%
CCOC(CNc1ncnc2sc(-c3ccccc3)cc12)OCC,?,?,?,12*,25,9%
COC1CCN(C(=O)C2CCC(=O)N(CCc3cccc(F)c3)C2)CC1 (stereo not given),11%,0%,9%,28*,23,-11%
Cc1ccccc1OCCC(=O)OCC(=O)c1c(N)n(CC(C)C)c(=O)n(C)c1=O,·,·,-3%,·,·,10%
COc1ccccc1-c1nnc(Sc2nc([N+](=O)[O-])nn2C)o1,·,1.9µM*,10µM*,1,-7,-6%
N#C/C(=C\c1cccc(OCC(=O)O)c1)c1nc2ccccc2[nH]1,-8%,?,14%,25*,36,27%
OCCC1CN(Cc2nc(-c3ccccc3)cs2)CCN1C1CCCC1 (stereo not given),?,-16%,-27%,-1,-3,16%
CN(C)S(=O)(=O)c1ccc(Cl)c(C(=O)NNC(=O)c2ccc3c(c2)OCO3)c1,-13%,2%,4%,·,·,70%
O=C1c2ccccc2-c2ccc(C(=O)N3CCCCC3)cc21,61%,-23%,13%,31*,153,-10%
CC(C)Oc1ccc(F)cc1-c1cc(C(=O)Nc2ccc(C(C)(C)C)cc2)[nH]n1,·,·,·,·,·,-3%
CC1=C(C)SC(=C(C#N)c2nnc(N3CCOCC3)n2-c2ccccc2)S1,?,9.3µM*,-10%,-3,-31,10%
N#CCCN(CCN1CCCC1)S(=O)(=O)c1ccc(-c2ccc([N+](=O)[O-])cc2)cc1,-63%,41%,13%,12,-9,5%
Clc1ccc2nc(CSc3nncn3-c3ccccc3)cn2c1,53%,31%,3%,-1,-2,20%
SMILES,Pf growth 48h,Pf growth 96h,HCV inh,Cycloheximide cs,Shiga inhibitor,AMA1 RON2 block
CC(C)(C)N1CC(c2nc3ccccc3n2CCOc2ccccc2)CC1=O (stereo not given),·,5.9µM*,5%,-3,-12,4%
CSCCC(NC(=O)c1ccco1)C(=O)NCC1CCCO1 (stereo not given),?,-16%,13%,·,·,0%
CCOC(=O)C1=C(CCl)NC(=O)NC1c1ccc2c(c1)OCO2 (stereo not given),?,2%,?,-1,·,-3%
Oc1ccc(Cl)cc1CNCc1ccc(Cl)nc1,?,?,-13%,·,·,16%
CCC(C)c1ccc(NC(=O)c2c([N+](=O)[O-])cnn2CC)cc1 (stereo not given),-47%,5.2µM*,-21%,20*,44,-5%
COc1cccc(NC(=O)Cn2c(=O)n(-c3cc(OC)c(OC)c(OC)c3)c(=O)c3ccccc32)c1,10µM*,?,10%,7,-5,-11%
CCCC(=O)NC(=S)Nc1ccccc1F,23%,32%,?,15*,74,13%
Cc1ccc(-c2cc3c(N=O)c4ccccc4c-3n[nH]2)cc1,138%,i,14%,-1,1,-5%
O=C(Oc1ccccc1C(=O)N1CCOCC1)c1ccc(Br)cc1,·,·,1%,-3,-13,-11%
CCOc1cc2c(cc1OCC)-n1cccc1C(c1ccc(OC(F)F)cc1)NC2 (stereo not given),13µM*,36%,?,-4,-6,-24%
O=C(O)c1cc(NC(=O)C2CCCO2)cc(C(=O)O)c1 (stereo not given),22%,?,0%,-3,-1,-1%
COc1cc2nc(N3CCN(C(=O)C4COc5ccccc5O4)CC3)nc(N)c2cc1OC (stereo not given),4.7µM*,3.7µM*,?,-3,-13,-19%
COc1cc2cc(CCCOC(=O)c3ccco3)oc(=O)c2cc1OC,45%,44%,-8%,·,·,7%
NS(=O)(=O)c1ccc(CCNC(=O)CNC(=O)C2CCCCC2)cc1,10%,12µM*,13%,-1,-3,7%
CC(C)(C)NC(=O)CN(C(=O)CN1C(=O)C(=O)c2ccccc21)C(C)(C)C,15%,13µM*,15%,-4,-7,5%
Cc1ccc(-n2c(C)cc(/C=N/NC(=O)CC3(C)OCCO3)c2C)c(C)c1,9.3µM*,-23%,-3%,9,15,89%
CSCC(=O)N1CCC(n2nccc2NC(=O)CCc2ccccc2)CC1,20%,?,15%,-9,-9,-5%
COc1ccc2nc3c(cc2c1)c(NC(=O)c1cccs1)nn3CC(C)C,?,31%,?,19*,88*,142%
COc1ccc(N2CCN(S(=O)(=O)c3ccc(OC)c(C(=O)N4CCCCC4)c3)CC2)cc1,-2%,10%,13µM*,-5,-10,-4%
CCNS(=O)(=O)c1ccc(CCC(=O)N2CCN(C(=O)OCC)CC2)cc1,-7%,?,6%,-1,6,0%
Cc1ccc(N=Nc2c(N)n(-c3ccccc3)[nH]c2=O)cc1,193%,39%,25%,38*,122*,1%
Cc1cc2oc(=O)cc(-c3ccccc3)c2c(C)c1-c1ccc(CO)cc1,·,·,?,5,i,-14%
Cc1ccc(-c2csc(NC(=S)NC(=O)c3ccco3)n2)cc1,60%,?,-7%,-3,-3,1%
COc1ccc(-c2csc(=Nc3c(C)n(C)n(-c4ccccc4)c3=O)n2C(C)(C)C)cc1,?,33%,10%,0,4,4%
